Compounds with a hit are over-represented: about 7% of the library has one in this group of screens.
ADAM10 inh: inhibits human ADAM10 | inhibition, % at 7 µM | 370,000 tested, 0.62% active | recombinant ADAM10, EDANS/DABCYL FRET peptide cleavage, 3 h | O14672;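 active = inhibition above a per-campaign cutoff equal to the mean of compounds falling between control-based bounds plus 3 SD, cut at about 20% in these data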;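 also: 0% = DMSO wells while the 100% control is not disclosed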
rCAG RNA binder: r(CAG) repeat RNA binding. TO-PRO-1 dye displacement fluorescence. inhibition, % at 3 µM. 370,000 tested, 1.3% active. AID 651821;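 active = inhibition above the plate cutoff, the mean of all test compounds on that plate plus 3 SD, cut at about 35% in these data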;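 also: 0% = DMSO alone and 100% = 100 µM mitoxantrone as full dye displacement; higher means more dye released from RNA so lower well fluorescence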
KLK7 zymogen act: activators of human kallikrein-7 zymogen; P49862; purified proKLK7, EDANS-DABCYL substrate fluorescence; 100% is mature enzyme control, 0% vehicle; activation, % at 7 µM; 370,000 tested, 0.9% active;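 active = activation above the mean of all tested compounds plus 3 SD, computed per campaign excluding outliers beyond control limits, cut at about 13% in these data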
AHR activator: activates the human aryl hydrocarbon receptor. P35869. AHR-responsive luciferase reporter cells, luminescence. activation, % at 5 µM. 320,000 tested, 2.5% active. AID 2796; in the data active = activation above about 47%;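 also: 0% = vehicle wells and 100% = reference agonist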
ADAM17 inh: inhibits human ADAM17; recombinant ADAM17, EDANS/DABCYL FRET peptide cleavage; inhibition, % at 6.95 µM; 370,000 tested, 0.83% active;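 active = inhibition above the mean of compounds lying between control limits plus 3 SD, set per campaign, cut at about 8.5% in these data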;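 also: 0% = DMSO-only wells as the low control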
Target sequence (P78536 215-824 limits assumed): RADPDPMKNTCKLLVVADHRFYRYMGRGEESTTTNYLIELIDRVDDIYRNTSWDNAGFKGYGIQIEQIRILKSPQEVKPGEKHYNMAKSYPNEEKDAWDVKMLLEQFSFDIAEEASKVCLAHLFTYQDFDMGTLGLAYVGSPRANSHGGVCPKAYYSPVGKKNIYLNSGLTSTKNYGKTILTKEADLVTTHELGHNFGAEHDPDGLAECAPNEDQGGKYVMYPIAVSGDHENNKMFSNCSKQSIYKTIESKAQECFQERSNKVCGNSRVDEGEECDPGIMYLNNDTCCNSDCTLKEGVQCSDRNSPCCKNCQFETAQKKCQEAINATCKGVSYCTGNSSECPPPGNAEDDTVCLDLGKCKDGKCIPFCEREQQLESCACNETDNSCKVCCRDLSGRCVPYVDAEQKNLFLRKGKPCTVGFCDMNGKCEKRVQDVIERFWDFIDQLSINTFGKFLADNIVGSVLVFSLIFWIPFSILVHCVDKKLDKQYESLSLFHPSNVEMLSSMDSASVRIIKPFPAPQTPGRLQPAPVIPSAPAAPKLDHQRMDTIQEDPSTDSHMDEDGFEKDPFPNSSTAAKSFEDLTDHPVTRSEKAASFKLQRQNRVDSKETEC
NR3A LBD binder: NR3A (human) ligand-binding domain modulation; NR3A LBD differential scanning fluorimetry, Tm shift; 0% = protein alone, 100% = glycine-bound protein; Tm shift relative to glycine control, % at 25 µM; 340,000 tested, 2.5% active;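 active = melting temperature shift of at least 10% of the positive control shift, at one fixed dose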
KLK7 act conf: confirmation of human kallikrein-7 zymogen activators; shares compounds with KLK7 zymogen act; purified proKLK7, EDANS-DABCYL substrate fluorescence; scaled: vehicle 0, mature enzyme 100; activation, % at 7 µM; 3,200 tested, 68% active;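 active = activation, as change over the incubation, above the mean of all tested compounds plus 3 SD, cut at about 13% in these data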
EDANS-DABCYL int: fluorescence interference counter-screen for KLK7 activators. EDANS-DABCYL substrate fluorescence interference, no enzyme, 4 h; solvent 0%, active enzyme control 100%. shares compounds with KLK7 zymogen act. 3,200 tested, 80% active. activation, % at 7 µM;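 active = activation above the all-compound mean plus 3 SD, ignoring values outside control-based bounds, cut at about 4.8% in these data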;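 also: value is the 4 h activation minus the activation read at time zero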
Numbers without * were called inactive; i = inactive; x = no result shown.

SMILES	ADAM10 inh	rCAG RNA binder	KLK7 zymogen act	AHR activator	ADAM17 inh	NR3A LBD binder	KLK7 act conf	EDANS-DABCYL int
COc1ccc(C(=O)Nc2ccc(N3CCN(C(=O)c4cccs4)CC3)cc2)cc1Br	10.7	7.4	-4.5	-1.8	1.3	5.0	x	x
C=CCc1c(C)nc(-c2ccccc2)nc1N/N=C/c1ccccc1	-2.0	-3.3	13.8*	33.3	1.6	0.1	0.5	0.6
COc1ccc(-c2cc(C(F)F)n3ncc(C(=O)n4ccnc4C)c3n2)cc1	-414.3	1.8	13.1*	9.6	-148.0	2.5	169.2*	167.1*
CCCN1C(=O)c2ccccc2NC1c1ccc(OC)cc1O (centres undefined)	i	1.5	18.6*	-0.5	-318.0	-1.8	15.0*	15.8*
CCc1cc(=O)oc2cc(OC(=O)c3ccco3)ccc12	i	-1.4	352.7*	2.4	i	476.1*	788.5*	761.3*
CC(=O)c1c(O)ccc2c(-c3ccccc3)cc(=O)oc12	-39.4	0.6	5.5	3.2	-11.8	0.2	x	x
O=C(O)c1cccc(S(=O)(=O)Nc2cc(Cl)ccc2Cl)c1	7.1	1.6	0.2	-1.7	-0.7	-0.4	x	x
COc1ccc(-c2cc(C(=O)NN=C/C(C)=C/c3ccccc3)[nH]n2)cc1	4.7	11.6	-3.2	x	-0.3	x	x	x
C[C@]12c3[nH]c4cc(-c5ccco5)ccc4c3CCN1C(=O)[C@@H](CC(=O)NCc1ccco1)C[C@@H]2C(=O)N1CCOCC1	-425.2	6.5	75.1*	x	-121.9	-2.6	81.3*	75.4*
CCOC(=O)c1ccc(Oc2cn[nH]c2-c2ccc(OCC(=O)NN)cc2O)cc1	3.8	15.6	0.2	4.5	2.9	1.2	x	x
COC(=O)[C@H](Cc1ccccc1)N1CC=CS1(=O)=O	-13.9	0.8	-0.1	x	-5.5	x	x	x
COc1ccc(/C=N/n2c(-c3ccc(C)cc3)n[nH]c2=S)cc1OC	-1.4	12.1	-0.7	27.7	-4.4	2.0	x	x
O=C(c1ccccc1)N1CCC2CCN(S(=O)(=O)c3ccccc3)CC21 (centres undefined)	0.2	0.8	0.0	x	0.1	x	x	x
CCc1c(-c2ccccc2)nc2nc(C)c(C)nn12	-102.2	3.9	15.0*	27.8	-27.4	0.3	-3.6	-0.1
CCOC(=O)C1CCCN(C(=O)Cn2nc(C)n3c(cc4c(OC)cccc43)c2=O)C1 (centres undefined)	i	-5.2	18.3*	4.6	i	-1.1	8.4	6.4*
CCCOc1ccc(N2C(=O)CC(N(O)c3ccccc3)C2=O)cc1 (centres undefined)	1.5	8.1	111.6*	0.6	-5.9	-2.2	120.0*	124.8*
CC(=O)c1cccc(NC(=O)CSc2n[nH]c(=O)n2C2CC2)c1	-1.1	3.3	51.6*	2.2	-0.7	0.2	-1.2	0.7
CCC[C@H](/C=C/C(=O)OC(C)(C)C)Sc1ccc(OC)cc1	-8.5	4.5	-0.2	x	-1.9	x	x	x
CC(C)Cn1c(N)c(C(=O)COC(=O)c2nccnc2N)c(=O)n(C)c1=O	i	0.5	13.2*	0.7	i	-0.3	4.3	1.1
O=C(c1ccc(Cn2c(=S)[nH]c3ccc(N4CCOCC4)cc3c2=O)cc1)N1CCC(N2CCCCC2)CC1	-70.3	-2.4	27.6*	0.6	-24.7	1.2	-34.4	-40.8
COc1cc(OCc2ccccc2)c2c(CCC(=O)O)cc(=O)oc2c1	i	22.6	88.9*	x	i	-0.2	59.0*	58.1*
COC(=O)C1CN(CCc2ccccc2)CCS(=O)(=O)N1Cc1ccc(C)cc1 (centres undefined)	3.0	-0.5	-0.4	x	0.1	x	x	x
CCC(C)Nc1cc(C)c(C#N)c2nc3ccccc3n12 (centres undefined)	i	-4.3	26.1*	0.9	i	2.1	-1.3	3.2
c1ccc(C[n+]2cccc3c4ccccc4ccc32)cc1	i	11.5	15.7*	1.3	-308.2	-1.9	22.2*	27.6*
Cc1ccc(O)c(C(=O)C=Cc2ccccc2)c1	-160.7	2.0	13.3*	x	-43.5	-5.6	34.1*	34.4*
SMILES	ADAM10 inh	rCAG RNA binder	KLK7 zymogen act	AHR activator	ADAM17 inh	NR3A LBD binder	KLK7 act conf	EDANS-DABCYL int
COc1cccc(NC(=O)CN2C(=O)C(c3ccc(C)cc3)=NC23CCCCCC3)c1	1.7	1.9	0.1	4.6	1.7	1.3	x	x
Cc1ccccc1NC(=O)[C@@H]1CC(=O)O[C@@H]1c1ccccc1	-7.4	1.5	0.4	x	0.0	x	x	x
CC[C@@]1(O)C(=O)OCc2c1cc1n(c2=O)Cc2cc3c(CN(C)C)c(O)ccc3nc2-1	-493.6	-50.1	59.6*	-1.6	-134.7	-0.9	70.0*	76.1*
CCCCN(C(=O)CSc1nn(-c2ccc(F)cc2)c(=S)s1)c1c(N)n(CCCC)c(=O)[nH]c1=O	-20.1	5.7	0.8	30.8	-7.4	-4.4	x	x
NC(=O)CSc1nc2ccccc2c(=O)n1-c1ccccc1	5.2	1.4	0.3	2.1	3.0	0.7	x	x
CC(C)(C)NC(=O)C[C@H]1C[C@H](C(=O)N2CCCCC2)[C@@]2(C)c3[nH]c4cc(-c5ccco5)ccc4c3CCN2C1=O	-399.0	7.4	77.4*	x	-116.1	-2.5	73.9*	79.2*
CC(C)(C)c1ccc(-c2cn(C[C@H](Cc3ccccc3)n3c(=O)c4ccccc4n3Cc3ccco3)nn2)cc1	-36.5	12.3	-2.0	x	-6.1	x	x	x
COc1ccc(NC(=O)C2CCCN(S(=O)(=O)c3ccc4[nH]c(=O)ccc4c3)C2)cc1 (centres undefined)	-8.3	2.8	0.1	-0.6	-1.3	0.7	x	x
Cn1nc(C(F)(F)F)c2cc(C(=O)Nc3ccc(F)cc3F)sc21	10.6	-0.7	-9.8	-1.7	-2.2	-0.6	x	x
COc1ccc(NC(=O)/C(C#N)=C/c2ccc(-c3ccccc3C(=O)O)o2)cc1	0.7	22.7	0.3	46.5	4.3	1.6	x	x
O=C1CCCC2=C1C(c1ccncc1)n1c(nc3ccccc31)N2 (centres undefined)	i	-4.1	47.0*	6.2	i	2.2	63.2*	75.2*
COC(=O)[C@H]1C[C@@]2(N3CCCCC3)c3ccccc3N(S(=O)(=O)c3ccccc3)[C@H]2N1	6.6	5.6	0.1	x	1.8	x	x	x
Cc1nc2nc(-c3ccccc3)cn2nc1C	i	-0.8	64.0*	2.5	i	-0.1	69.8*	72.3*
Cc1ccc([N+](=O)[O-])cc1N=Nc1c(C)[nH]n(C(N)=S)c1=O	-2.3	2.9	-0.3	2.9	1.3	-1.0	x	x
O=C(NC1=NCCS1)c1cc(-c2cccs2)nc2ccccc12	i	8.3	34.7*	17.4	-210.4	-2.3	-27.7	-14.1
COc1ccc(/C=N/NC(=O)c2cc(-c3ccccc3)nc3ccccc23)c(OC)c1	3.9	17.0	274.8*	24.7	-10.5	2.7	171.2*	219.7*

Screening data deposited in PubChem BioAssay by several laboratories.
